Results on 10 molecules are retold here after PubChem BioAssay (EPA / NIEHS).

Inconclusive results are not listed. Activity calls are given as the source filed them. How the source made its calls: active means hit-call score of the fitted dose curve at least 0.9, where 1 is the maximum; inconclusive means response in the unintended direction; inactive means score below 0.9.

The target of this assay is human Beta-secretase (BACE), BACE1 (gene 23621) (UniProt P56817). Description: NVS_ENZ_hBACE: NovaScreen (NVS) Enzymatic Assay for human Beta-secretase (BACE) (AID 2283140).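 Further: hits are inhibitors that reduce fluorescent substrate signal versus DMSO.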 On the procedure: NVS_ENZ_hBACE is a biochemical, single-readout assay that uses extracted gene-proteins from SF9 in a cell-free assay. Measurements were taken 1 hour after chemical dosing in a 96-well plate.NVS_ENZ_hBACE is one of one assay component(s) measured or calculated from the NVS_ENZ_hBACE assay. It is designed to make measurements of enzyme activity, a form of enzyme reporter, as detected with fluorescence intensity signals by Fluorescence technology.Data from the assay component NVS_ENZ_hBACE was analyzed into 1 assay endpoint. This assay endpoint, NVS_ENZ_hBACE, was analyzed in the positive analysis fitting direction relative to DMSO as the negative control and baseline of activity. Using a type of enzyme reporter, loss-of-signal activity can be used to understand changes in the enzymatic activity as they relate to the gene BACE1. Furthermore, this assay endpoint can be referred to as a primary readout, because […]. To generalize the intended target to other relatable targets, this assay endpoint is annotated to the protease intended target family, where the subfamily is aspartate protease.
human Beta-secretase (BACE), BACE1 (gene 23621), sequence (P56817 whole entry, looked up): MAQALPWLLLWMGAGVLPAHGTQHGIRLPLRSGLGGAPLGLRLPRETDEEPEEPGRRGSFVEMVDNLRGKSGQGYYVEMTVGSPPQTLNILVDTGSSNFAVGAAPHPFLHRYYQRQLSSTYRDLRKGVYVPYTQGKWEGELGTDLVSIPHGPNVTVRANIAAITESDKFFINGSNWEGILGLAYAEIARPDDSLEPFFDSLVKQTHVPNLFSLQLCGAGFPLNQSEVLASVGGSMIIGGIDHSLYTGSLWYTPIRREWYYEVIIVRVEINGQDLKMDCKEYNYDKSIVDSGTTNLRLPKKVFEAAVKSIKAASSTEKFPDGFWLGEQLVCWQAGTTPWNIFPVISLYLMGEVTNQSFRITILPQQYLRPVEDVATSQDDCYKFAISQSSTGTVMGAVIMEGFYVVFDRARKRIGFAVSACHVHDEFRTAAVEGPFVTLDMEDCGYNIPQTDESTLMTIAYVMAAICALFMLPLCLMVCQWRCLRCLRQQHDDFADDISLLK
Binding assays used specific radioligands (tritiated, iodinated) with non-radioactive competitive displacement ligands in agonist or antagonist protocols (as indicated) and various reference compounds and inhibitors to titrate specific binding to receptors and transporters. Most enzyme assays (CYPs, kinases, phosphatases, proteases, HDACs) used recombinant protein and specific substrates (fluorescence mostly, some colorimetric and radioactive) and inhibitors, followed by a biochemical separation of substrate and product. All assays for the biochemical HTS were initially run in duplicate at a single concentration (10 uM for CYP450 assays and 25 uM for all others). […] Each assay was run with positive and negative controls, and concurrent controls on every plate. The follow-up (secondary) screen tested active chemical-pairs in concentration series, as well as a few additional assays not tested in the primary screen, some selected negative inactives, and several cases re-run in the concentration series for confirmatory purposes.
Regarding `O=C(N[C@H](CO)[C@H](O)c1ccc([N+](=O)[O-])cc1)C(Cl)Cl`, the molecule was called inactive. Regarding `CCCCCCCCCCCCCCCCOS(=O)(=O)O`, the AC50 (in general, the concentration at which the activity in the assay is half-maximal) was 1.27 µM (active). Regarding `CCCCCCCC/C=C\CCCCCCCC(=O)OC[C@@H](O)[C@H]1OC[C@H](O)[C@H]1O`, the AC50 was 6.7 µM (active). With `CCCCCCCCCC`, the result was inactive. The same measure, in the same setting: under `CC[C@H](C)C(=O)O[C@H]1C[C@H](O)C=C2C=C[C@H](C)[C@H](CC[C@@H](O)C[C@@H](O)CC(=O)O)[C@H]21` stands “inactive”. Still for that read-out and setting: under `CCCCC(CC)C(=O)OCCOCCOCCOC(=O)C(CC)CCCC` (stereo not given) stands “inactive”.

As to `OCc1c[nH]c2ccccc12`, the AC50 is 25 µM (active). On the same count and under the same terms, the value for `S=P(N1CC1)(N1CC1)N1CC1` was 22.4 µM (active); that for `C=CCc1cc(S(=O)(=O)c2ccc(O)c(CC=C)c2)ccc1O` was 15.2 µM (active). In the case of `CCCCN1C(=O)[C@@H]([C@H](O)C2CCCCC2)NC(=O)C12CCN(Cc1ccc(Oc3ccc(C(=O)O)cc3)cc1)CC2`, the result was inactive.
